SENP8 block-1 = inhibitors of human SENP8 protease; purified SENP8, Z-RLRGG-aminoluciferin cleavage, luminescence; inhibition, % at 10 µM; 330,000 compounds, 1.2% hits; in the data active means inhibition above about 50%
C8 TRAIL sens = caspase-8 TRAIL sensitization; AID 624354; inhibition (viability loss, TRAIL sensitization), % at 10 µM; NB7+C8 cells + TRAIL, ATPlite viability luminescence; 360,000 compounds, 1% hits;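 active means compounds causing at least 50% loss of cell viability in the single-dose screen, relative to plate controls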
SENP8 block-2 = SENP8 (human) protease inhibition; Q96LD8; recombinant SENP8, Nedd8 substrate fluorescence; inhibition, % at 20 µM; 360,000 compounds, 0.64% hits; in the data active means inhibition mostly above about 40%, no sharp cut-off; inactive means mostly below about 27%
PPC-1+TRAIL kill = kills PPC-1 cancer cells in the presence of TRAIL; PPC-1 cells + TRAIL, ATPLite viability luminescence; cell killing (% activity), % at 4 µM or 5 µM; 220,000 compounds, 0.41% hits;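 active means cell killing above 50% in the first pass at 4 µM, then a duplicate retest at 5 µM averaging 50% or more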;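 further: plate controls were cells with TRAIL plus DMSO for no effect and medium-only wells lacking cells for full effect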
SENP7 inh = SENP7 protease inhibition; Q9BQF6; recombinant SENP7, Z-RLRGG-aminoluciferin luminescence, 40 min; inhibition, % at 5 µM; 330,000 compounds, 1.5% hits; AID 434973;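 active means inhibition above about 50% at the single test dose, limit read from the data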;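 further: plate controls were DMSO with enzyme for no effect and no enzyme buffer wells for full effect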
SENP6 block = SENP6 protease inhibition; Q9GZR1; AID 2599; 330,000 compounds, 1.8% hits; inhibition, % at 10 µM; Recombinant SENP6 catalytic domain, aminoluciferin luminescence;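 active means inhibition above about 50% at the single tested dose, limit read from the data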;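 further: plate controls were DMSO wells with enzyme for no effect and DMSO wells lacking enzyme for full effect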
Target sequence (Q9GZR1 628-1112 limits assumed): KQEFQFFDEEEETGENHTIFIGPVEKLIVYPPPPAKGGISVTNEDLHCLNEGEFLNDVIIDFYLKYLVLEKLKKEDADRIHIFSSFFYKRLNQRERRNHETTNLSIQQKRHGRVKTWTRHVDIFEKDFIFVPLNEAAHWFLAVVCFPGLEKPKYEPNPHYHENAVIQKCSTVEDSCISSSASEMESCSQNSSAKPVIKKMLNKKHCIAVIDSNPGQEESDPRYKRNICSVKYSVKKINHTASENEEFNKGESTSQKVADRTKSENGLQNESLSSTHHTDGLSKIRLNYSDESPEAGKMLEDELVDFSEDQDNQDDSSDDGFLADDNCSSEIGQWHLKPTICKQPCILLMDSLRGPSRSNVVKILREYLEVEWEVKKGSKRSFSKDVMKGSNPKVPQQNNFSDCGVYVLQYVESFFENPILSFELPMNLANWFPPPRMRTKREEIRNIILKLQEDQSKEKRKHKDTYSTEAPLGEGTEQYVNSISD
Starred values were filed as active, the others as inactive; i = inactive; . = no result given. Rows were chosen to be rich in hits. Some 3% of all compounds tested hit in one or more screens of this group.

SMILES	SENP8 block-1	C8 TRAIL sens	SENP8 block-2	PPC-1+TRAIL kill	SENP7 inh	SENP6 block
CC(CC(=O)N1CCN(c2ccccc2)CC1)S(=O)(=O)c1ccc2c(c1)NC(=O)CO2 (stereo unspecified)	-9	-1	-14	.	-5	1
CCCCCN(C(=O)CSc1n[nH]c(-c2ccc(C)cc2)n1)c1c(N)n(CCCC)c(=O)[nH]c1=O	9	55*	-14	.	-14	-14
COc1ccc(NC(=O)CSc2ncccc2C(=O)OC(C)C)cc1OC	11	8	12	2	-7	-2
CC(C)(C)C(=O)Nc1cccc(C(=O)c2cccc(NC(=O)C(C)(C)C)c2)c1	-12	8	24	12	11	-6
Cn1c(=NC(=O)c2ccccc2[N+](=O)[O-])sc2cc(S(C)(=O)=O)ccc21	-6	36	20	40	57*	30
CN(C)c1ccc(NC(=O)c2ccc([N+](=O)[O-])cc2Cl)cc1	-1	34	11	20	5	25
Cc1noc(C)c1S(=O)(=O)N(C)C[C@@H]1OCc2cnnn2CCCC(=O)N([C@H](C)CO)C[C@@H]1C	.	10	8	.	.	.
O=C(O)c1cccc(NS(=O)(=O)c2ccc3nnn(O)c3c2)c1	-7	2	19	11	-6	14
CCC(C)c1ccc(NC(=O)COC(=O)CCNC(=O)c2ccco2)cc1 (stereo unspecified)	3	-11	1	.	-1	-12
COc1ccc(C(=O)/C=C2\C(=O)Nc3ccc(Br)cc32)cc1	.	59*	1	.	.	.
Cc1ccc2nc(-c3ccc(SCC(=O)N4CCc5ccccc54)nc3)[nH]c2c1	-6	65*	-417	56*	3	20
C#CCOc1c(Br)cc(/C=C2/C(=O)ON=C2C)cc1OC	4	3	6	.	5	-10
Cc1ccc(NC(=O)/C=C2\NC(=O)CS2)cc1	-5	17	1	.	6	-11
Cc1cc(C)c2c(=N)c3ccccc3n(CCCCCCCCn3c4ccccc4c(=N)c4c(C)cc(C)nc43)c2n1	.	79*	-491	.	.	.
Cc1ccc2nc(-c3ccc(NC(=O)CCS(=O)(=O)c4ccccc4)cc3)sc2c1	-1	88*	-412	45	21	-9
O=S(=O)(c1ccc(SCc2ccccc2F)nc1)N1CCCC1	-8	8	18	.	-6	14
O=C(CN(c1cccc(C(F)(F)F)c1)S(=O)(=O)c1ccc(Cl)c([N+](=O)[O-])c1)NCc1ccccc1Cl	-14	2	19	66*	1	-22
O=C(CCN1C(=O)NC2(CCCC2)C1=O)Nc1ccc(-c2nc3ccccc3s2)cc1	17	56*	i	.	12	19
Oc1ccccc1C=Nc1ccccc1-c1nc2ccccc2[nH]1	-11	52*	-283	3	-4	-21
CCN(CC)c1ccc(C(=C2C=CC(=[N+](CC)CC)C=C2)c2ccccc2)cc1	.	89*	2	.	.	.
CCCCOc1ccc(N2CC(C(=O)NCc3ccco3)CC2=O)cc1 (stereo unspecified)	-7	0	2	.	-7	-14
O=C(Nc1ccccc1C(=O)N/N=C/c1ccccc1)c1ccco1	-11	48	-52	.	-9	-13
COc1ccc(C(=O)c2ccc(OC)c(OC)c2)cc1OC	-8	-3	9	6	-13	2
CCOc1cnn(-c2cc(Oc3ccc(C)cc3)ncn2)c(=O)c1Cl	1	-2	18	-16	6	-21
CCOc1ncccc1C(=O)OCC(=O)NC(=O)c1ccccc1	-11	-8	12	.	-10	-9
SMILES	SENP8 block-1	C8 TRAIL sens	SENP8 block-2	PPC-1+TRAIL kill	SENP7 inh	SENP6 block
O=C(O)c1cccc(NC2=C(n3nnc4ccccc43)C(=O)c3ccccc3C2=O)c1	38	8	69*	11	24	-8
COc1ccc(-c2cnnc(N/N=C/c3ccc(O)c(OC)c3)n2)cc1	-4	59*	20	39	2	-7
C[C@H](NC(=O)c1ncn2c1c(=O)[nH]c1ccc(Br)cc12)c1ccccc1	.	91*	-181	.	.	.
O=C(CSc1nnc(NC(=O)c2ccccc2F)s1)NC1CCCC1	-1	38	-2	.	0	-4
Cc1cc(-c2nnc(CSc3nnc(NC(=O)c4ccc(C(C)(C)C)cc4)s3)o2)ccc1[N+](=O)[O-]	5	51*	20	38	10	2
O=c1c2c(nc3cc(-c4ccccc4Cl)[nH]n13)CCS2	77*	36	-282	37	37	85*
CCN(CC)CCCNC(=O)c1cc(-c2ccccc2)c(N2CCCCC2)s1	-4	15	-42	.	4	-4
CCN1CCN(CCCNC(=O)c2ccc(/C=C3/Oc4ccccc4N(Cc4cccc(C)c4)C3=O)cc2)CC1	-4	55*	-366	.	2	-11
O=c1cc(-c2cccc(F)c2)oc2ccccc12	.	13	9	.	.	.
COc1cc(OC)c(C2CC(=O)N3CN(c4ccccc4)CSC3=C2C#N)cc1OC (stereo unspecified)	1	-16	0	4	8	12
COc1ccc(-n2c(C)cc(/C=C3\C(=O)NN(c4ccccc4)C3=O)c2C)cc1	28	12	19	28	14	38
Cc1ccc(-c2csc(NC(=O)c3ccc(-c4ccccc4)cc3)n2)o1	8	66*	-92	21	15	15
CCn1cnc2c(Nc3cc(F)cc(F)c3)nc(C#N)nc21	-5	16	-100	.	4	-6
Cc1ccc2nc(-c3ccc(SCC(=O)O)nc3)[nH]c2c1	2	48	i	30	26	44
CC(OC(=O)Cc1ccc(Br)cc1)C(=O)NC1CCCCC1C (stereo unspecified)	4	-6	-2	.	-5	-2
Cc1nnc(-c2ccccc2)o1	9	-7	4	19	-7	-10
COc1cccc(N=Nc2c(N)[nH]n3c(=O)c4c(nc23)CCCC4)c1	-3	9	50*	23	10	3
CCCNC(=O)C1(C)CCCN(C(=O)c2ccccc2OC)C1 (stereo unspecified)	.	-10	10	.	.	.
CCOc1ccc(C(=O)O/N=C(\N)c2ccccn2)cc1OCC	-13	79*	3	.	21	-19
C=CC(=O)Nc1ccc(Nc2nc(NC3CCC(N(C)C)CC3)nc3c2ncn3C(C)C)cc1 (stereo unspecified)	1	73*	13	.	9	8
COc1ccc(C(=O)C2CCCN(C(=O)c3cccc(Cl)c3F)C2)cc1OC (stereo unspecified)	-2	5	13	.	-2	-23
CC1=NN(c2ccccc2)C(=O)/C1=C\c1c(C)[nH]n(-c2ccccc2)c1=O	3	17	42*	12	7	2
COC(=O)c1cc(C)nc2c1C(=O)C(=O)C=C2N1CCOCC1	98*	92*	111*	.	93*	90*
Cc1ccc(-c2nnc(/C=C/c3ccccc3)o2)cc1	42	5	-391	24	-2	76*
COc1ccc(NC(=O)c2cccc(S(=O)(=O)N3CCOCC3)c2)cc1	-8	10	14	.	-7	-8
CC(C)C(NC(=O)c1c(F)cccc1F)C(=O)N1CCN(S(=O)(=O)/C=C/c2ccccc2)CC1 (stereo unspecified)	4	-12	18	.	2	-11
